Measurements published in PubChem BioAssay AID1347426 (Functional Genomics Laboratory (NCATS/FGL), 2020).
The campaign covered roughly 31,000 sequences. About 1,400 (4.5%) were called active. The full list was thinned out, with actives kept by preference. Values without a mark were called inactive.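 How the source made its calls: active means median seed-adjusted z-score above 1 or below -1; inactive means the rest.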

assay: Novel Modifiers of Survival Motor Neuron (SMN) Protein: Gene Identification via Genome-wide siRNA Screen; conditions: HEK293T SMN2-luciferase reporter, siRNA knockdown, 72 h; actives lie on both sides
Procedure, shortened: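 Each of three siRNAs per gene is reverse-transfected (1 pmol) into reporter HEK293T cells whose luciferase output tracks SMN protein level. After 72 h culture, ONE-Glo luminescence is control-normalized, log10-transformed and MAD-standardized; Common Seed Analysis deprioritizes seed-driven hits.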

With CGAUAAUCUGGGCUACAGATT against ADD1 as the sequence, how does the median seed-adjusted z-score read?
The median seed-adjusted z-score was -0.0129.

Which median seed-adjusted z-score does the source give for AAAAGAGACUGAUCAUCCATT against NR2F6 here?
The median seed-adjusted z-score was -0.681.

Which median seed-adjusted z-score does the source give for CGAUGUUGGUUAUGAGAGATT against ACTR3 here?
Its median seed-adjusted z-score is -0.7.

Which median seed-adjusted z-score does the source give for GCAUGACCAUAAGAUCCUATT against NUAK2 here?
Its median seed-adjusted z-score is -0.0601.

With GGAAUGCUAAGUUCCGAGATT against ARFGAP1 as the sequence, how does the median seed-adjusted z-score read?
The median seed-adjusted z-score was 0.123.

With CGAGAGGUGUAUCAAUAUATT against LIN7A as the sequence, how does the median seed-adjusted z-score read?
Its median seed-adjusted z-score is -1.39 (active).

With GGACAUUUGCAUACUCCUATT against PPP1R14D as the sequence, how does the median seed-adjusted z-score read?
Its median seed-adjusted z-score is 0.

For AGAUCUAUGAGAUUGAACATT against PRKAG3, which median seed-adjusted z-score is on record?
The median seed-adjusted z-score was -1.03 (active).

Which median seed-adjusted z-score does the source give for GAGGAAUUGUUGAUAAAGATT against MAGI2 here?
Its median seed-adjusted z-score is -0.23.

Which median seed-adjusted z-score does the source give for GGAACUCUAUGGUCAUCUATT against SSTR1 here?
The median seed-adjusted z-score was 0.285.

Which median seed-adjusted z-score does the source give for GAGCAGCUCUUAAGCAACATT against SAPS1 here?
Its median seed-adjusted z-score is 1.16 (active).

Which median seed-adjusted z-score does the source give for GGCAUCCGCUUGUACUACATT against DBH here?
Its median seed-adjusted z-score is 0.337.

Which median seed-adjusted z-score does the source give for GAGACCCUCUGGUUAUAGATT against FKBP11 here?
The median seed-adjusted z-score was -0.085.

For ACAUCUAUUUGUGACCUUATT against NHLH2, which median seed-adjusted z-score is on record?
The median seed-adjusted z-score was 0.

For CGACCAUUGGAGAUGUUAATT against SCML2, which median seed-adjusted z-score is on record?
Its median seed-adjusted z-score is -0.538.

Which median seed-adjusted z-score does the source give for GCUCAUUGGUACAAUGUCATT against POLE here?
Its median seed-adjusted z-score is -1.55 (active).

Which median seed-adjusted z-score does the source give for ACUCCAUCCUGAACCCUCATT against USP49 here?
Its median seed-adjusted z-score is 0.549.

With UCAAUACUGUGGGUUCUUATT against FBLN2 as the sequence, how does the median seed-adjusted z-score read?
Its median seed-adjusted z-score is 0.176.

With GCCUUUCAGCAUGCGGUUATT against GDPD1 as the sequence, how does the median seed-adjusted z-score read?
The median seed-adjusted z-score was 0.527.

With GAAGCAAUCUGGGAAGAGATT against MOCS3 as the sequence, how does the median seed-adjusted z-score read?
The median seed-adjusted z-score was -0.496.

With GCCUACAUGUUUCUGCUGATT against RHO as the sequence, how does the median seed-adjusted z-score read?
Its median seed-adjusted z-score is -0.267.

Which median seed-adjusted z-score does the source give for GCAACAGCUCAAAAACGAATT against UAP1 here?
Its median seed-adjusted z-score is 0.0411.

With GGAAAAUCAAUAUAUCACUTT against ADH6 as the sequence, how does the median seed-adjusted z-score read?
Its median seed-adjusted z-score is -0.132.

For CAACGAAAAUCUAAAUGCATT against HMMR, which median seed-adjusted z-score is on record?
The median seed-adjusted z-score was 0.389.

With AGAGCUAGAUGGAAGAACATT against SFRS3 as the sequence, how does the median seed-adjusted z-score read?
Its median seed-adjusted z-score is 2.74 (active).

With CGACCUAAUCAUUCACAGUTT against CYP26C1 as the sequence, how does the median seed-adjusted z-score read?
The median seed-adjusted z-score was -0.276.

Which median seed-adjusted z-score does the source give for UAAUGACCCUAUCUAUAAATT against UGT2B17 here?
The median seed-adjusted z-score was -0.0203.

With GCUUCGAAUGGAUCUAGAATT against MYH8 as the sequence, how does the median seed-adjusted z-score read?
The median seed-adjusted z-score was 0.0648.

Which median seed-adjusted z-score does the source give for GAGUCUACCUAAUUCUGGATT against AURKA here?
The median seed-adjusted z-score was -0.108.

For GAAAUGCGAGCUGAACAUATT against CMAS, which median seed-adjusted z-score is on record?
The median seed-adjusted z-score was -0.491.

Which median seed-adjusted z-score does the source give for GCAUCGUUUCUAUGAACUUTT against KCNB2 here?
Its median seed-adjusted z-score is 1.22 (active).

For CUACCAAUAUGAUAGGUUATT against DDX17, which median seed-adjusted z-score is on record?
Its median seed-adjusted z-score is 0.231.

For GCACUAAUCUGCAAACUGUTT against SPTB, which median seed-adjusted z-score is on record?
The median seed-adjusted z-score was 0.153.

Which median seed-adjusted z-score does the source give for GCUCCCAUCAUGUACGUUUTT against GPR155 here?
Its median seed-adjusted z-score is 0.0681.

Which median seed-adjusted z-score does the source give for GCACAAGACGAACUCAGUATT against UBE2J2 here?
Its median seed-adjusted z-score is -0.341.

Which median seed-adjusted z-score does the source give for CCAUCGAUGAUGACUGUAATT against ETFB here?
Its median seed-adjusted z-score is 0.0669.

For GUACCUGCGGGAUUACUCATT against CCT7, which median seed-adjusted z-score is on record?
Its median seed-adjusted z-score is -0.246.

With CCAGACAGGAGGAACCAUATT against HDAC11 as the sequence, how does the median seed-adjusted z-score read?
Its median seed-adjusted z-score is 0.259.

Which median seed-adjusted z-score does the source give for GCUCGGUGGAAAAACGUGATT against SCN3A here?
Its median seed-adjusted z-score is -0.0556.

For GCAUCAGCAUAAGUCCAUUTT against SIAH1, which median seed-adjusted z-score is on record?
Its median seed-adjusted z-score is 1.5 (active).

For GCUUAUAUGUUACCAUGGATT against COG4, which median seed-adjusted z-score is on record?
The median seed-adjusted z-score was -0.508.

Which median seed-adjusted z-score does the source give for CGAUGUCAGCAUUUCCGUUTT against EPRS here?
Its median seed-adjusted z-score is -0.391.

Which median seed-adjusted z-score does the source give for CUCCUGCUGCAAAACAAUATT against SLC25A6 here?
The median seed-adjusted z-score was -0.928.

For GCAGGAUUGUGAUCCACCATT against PCGF3, which median seed-adjusted z-score is on record?
The median seed-adjusted z-score was 0.876.

Which median seed-adjusted z-score does the source give for GAUGAUGACUUACAUAGAATT against TRRAP here?
Its median seed-adjusted z-score is -1.25 (active).

Which median seed-adjusted z-score does the source give for GCAUGUACGACCAAUGUAATT against NR3C1 here?
Its median seed-adjusted z-score is -0.47.

Which median seed-adjusted z-score does the source give for CAAGAUUCUUGACCUUGAATT against PDP2 here?
The median seed-adjusted z-score was -0.0726.

With GGGUUACCCUGGUCAUUAATT against ZNHIT2 as the sequence, how does the median seed-adjusted z-score read?
The median seed-adjusted z-score was -0.339.

With CGACUGAACAAACCCUAUATT against ERCC3 as the sequence, how does the median seed-adjusted z-score read?
The median seed-adjusted z-score was 0.155.

For GAGUGUAUGUGAUCAUCGATT against PRKCE, which median seed-adjusted z-score is on record?
The median seed-adjusted z-score was 0.568.

Which median seed-adjusted z-score does the source give for CCGUUUUGGUGAGUCAACATT against RANBP2 here?
The median seed-adjusted z-score was 1.53 (active).

Which median seed-adjusted z-score does the source give for GGAGUUGAAGGCCUACAAATT against APOE here?
The median seed-adjusted z-score was 0.0321.

Which median seed-adjusted z-score does the source give for GCUUUAUGCUGCUAAGGCATT against PGD here?
Its median seed-adjusted z-score is -1.55 (active).

With GGAUAGGAGUCAUCAGCCUTT against SSTR3 as the sequence, how does the median seed-adjusted z-score read?
Its median seed-adjusted z-score is 0.

With CAUCAAACCUGGGAACAAATT against ZNF225 as the sequence, how does the median seed-adjusted z-score read?
Its median seed-adjusted z-score is 0.0761.

With AGGAGAAUGUGAUCCGAGATT against TXNDC14 as the sequence, how does the median seed-adjusted z-score read?
The median seed-adjusted z-score was -2.39 (active).

With CAAUGUUACCAAAACCGAATT against ACVR1C as the sequence, how does the median seed-adjusted z-score read?
The median seed-adjusted z-score was -0.0005.

Which median seed-adjusted z-score does the source give for GCAAAACACCAGAACGAGATT against TESSP2 here?
Its median seed-adjusted z-score is 0.419.

For GGUCUACCGGAUUAUCACATT against BRD2, which median seed-adjusted z-score is on record?
Its median seed-adjusted z-score is -0.242.

With GGUUGCGGCUCAGAACAAATT against OAS3 as the sequence, how does the median seed-adjusted z-score read?
The median seed-adjusted z-score was 0.147.

With UCCCAGCACUUAUAGCCUATT against ANKRA2 as the sequence, how does the median seed-adjusted z-score read?
The median seed-adjusted z-score was 1.26 (active).

Which median seed-adjusted z-score does the source give for CGAGAAAGAAUUCCACUUUTT against HOXC5 here?
Its median seed-adjusted z-score is 0.507.

With GAGGCUCAAUGUUACACCATT against ACAT1 as the sequence, how does the median seed-adjusted z-score read?
Its median seed-adjusted z-score is -0.848.

For GAGUGGAAGUUAUCUGUCATT against WBSCR22, which median seed-adjusted z-score is on record?
Its median seed-adjusted z-score is -0.21.

Which median seed-adjusted z-score does the source give for GAUCAAGACUCUGCGCCUATT against HAND1 here?
The median seed-adjusted z-score was 0.161.

Which median seed-adjusted z-score does the source give for GCACCUUCCCAACCAUCAATT against GPX2 here?
Its median seed-adjusted z-score is -0.21.

Which median seed-adjusted z-score does the source give for CAUGAGAUACGAUACACUATT against TRMT6 here?
Its median seed-adjusted z-score is 0.069.

Which median seed-adjusted z-score does the source give for CCUUCGAGCUGCUAUUAAUTT against TLR10 here?
Its median seed-adjusted z-score is -0.363.

With GAUGUGAAAUGGAGAAGUATT against KLF5 as the sequence, how does the median seed-adjusted z-score read?
The median seed-adjusted z-score was -0.338.
